SARS PLpro yeast-1 = blocks SARS-CoV papain-like protease in a yeast assay | 0.19% of 330,000 active | S. cerevisiae expressing SARS-CoV PLpro, growth rescue | AID 485353 | Potency, µM (top dose mostly 32.9 µM), for inactives: top-dose activity, positive = growth rescue, most hits filed as activators; calls by dose curve; also: potency is read from the fitted curve at half-maximal effect; 0% is about no effect; nearly all actives have a fitted effect of over 55% in size
Marburg entry inh = Marburg virus entry inhibition | Marburg virus pseudotyped entry inhibition, cell reporter | Potency, µM (top dose mostly 37.8 µM), without a hit: at the highest dose activity change, negative = inhibition, hits mostly inhibitors | 1.8% of 300,000 active | AID 540276; calls by dose curve; tested in HEK293 cells; also: potency is read from the fitted curve at half-maximal effect; % is scaled to controls: 0 for no effect and ±100 for the full control effect
LASV entry inh = inhibitors of Lassa virus binding or cell entry. Lassa virus pseudotype entry inhibition, cell reporter. Potency, µM (top dose mostly 37.9 µM), for inactives: at the highest dose activity change, negative = inhibition, usual class: inhibitors. 1.2% of 300,000 active; calls by dose curve; tested in HEK293 cells; also: potency is read from the fitted curve at half-maximal effect; % is scaled to controls: 0 for no effect and ±100 for the full control effect; nearly all actives have a fitted effect of over 50% in size
FMDV antiviral = blocks foot and mouth disease virus | Potency, µM (series often up to 57.9 µM), for inactives: top-dose activity change, negative = inhibition, most hits filed as inhibitors | 1.2% of 410,000 active | FMDV antiviral cell-based qHTS; calls by dose curve; tested in HEK293T cells; also: read-out not given here; potency is read from the fitted curve at half-maximal effect; % is scaled to controls: 0 for no effect and ±100 for the full control effect; nearly all actives have a fitted effect of over 45% in size
HCMV antiviral = inhibitors of human cytomegalovirus. HFF cells, HCMV-luciferase reporter, 72 h; hits give low values. activity change, negative = inhibition, % at 57.5 µM. 4.5% of 410,000 active. AID 1259415; in the data active = activity change below about -60%; inconclusive = no clear call, values can overlap the other calls; inactive = above about -39%; also: % is scaled to controls: 0 for no effect and ±100 for the full control effect
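Two compound doses tested in HFFs infected with HCMV-luciferase, MOI 1 PFU/cell, 72 h at 37C. Lysate luminescence read with OneGlo; data normalized against buffer-only and 10uM Salinomycin inhibitor controls.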
HCV inh = HCV inhibition | Huh7.5.1 HCVcc-Cre infection, luciferase reporter, 44 h | Potency, µM (series often up to 41.8 µM), inactives show top-dose activity change, negative = inhibition, most hits filed as inhibitors | 3.4% of 340,000 active; active = well fitted inhibition curve with a large enough effect; inconclusive = small, poorly fitted or top-dose-only effect, or another doubt; inactive = no such curve, though single readings can be large or run the other way; also: potency is read from the fitted curve at half-maximal effect; % is scaled to controls: 0 for no effect and ±100 for the full control effect
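Cells (1,000/well) were plated 4 h before compound, then infected with HCVcc-Cre virus (~0.5 moi). After 44 h further culture, infection was read as luciferase luminescence following a 15 min substrate incubation at room temperature.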
SARS PLpro yeast-2 = Validates SARS-CoV PLpro inhibitor hits in yeast. shares compounds with SARS PLpro yeast-1. yeast expressing SARS-CoV PLpro, growth phenotype rescue. calls only. 19% of 1,000 active. AID 652038; call rule not given here
An asterisk follows results filed as active; i = inactive; ? = inconclusive; . = no result given; + = active, no number; [ ] = another dose, or the depositor's remark. Rows were chosen to be rich in hits. Some 8% of all compounds tested hit in one or more screens of this group.

SMILES	SARS PLpro yeast-1	Marburg entry inh	LASV entry inh	FMDV antiviral	HCMV antiviral	HCV inh	SARS PLpro yeast-2
O=C1[C@@H]2[C@H](ON(c3ccccc3)[C@H]2c2ccncc2)C(=O)N1c1ccccc1	.	18%	.	.	.	.	.
CCCCN(C)CCNC(=O)Cn1c(=O)sc2ccccc21	4%	.	.	2%	3	8%	.
Cc1cc(/C=C(\C#N)C(=O)NC2CCCCCC2)c(C)[nH]1	13µM*	?	-4%	53%	-15	-18%	i
COC(=O)c1ccc(OC(=O)c2cccnc2)cc1	16µM*	10%	0%	-7%	30	5%	?
ClCc1nnc(-c2cc3c(s2)CCCC3)o1	?	16%[46.1 µM]	-3%[46.1 µM]	-30%	-16	?	i
C/C=C/c1ccc(OCCCNC(C)CC)c(OC)c1 (centres undefined)	22µM*	?	3%	-8%	-10	-17%	i
CCCN(CC(=O)Nc1ccccc1C)C(=O)C1CCN(c2ncnc3sc(C)c(C)c23)CC1	-6%	?	?	?	-15	?	.
N#Cc1c(SCc2ccc(Cl)cc2)sc(C(=O)c2ccccc2)c1N	6%	-30%	?	?	-15	-15%	.
CCCCCCN1C[C@@H](n2cc(C3CC3)nn2)[C@H](O)C[C@H]1c1ccccc1	.	.	-5%[46.1 µM]	.	.	.	.
O=S1(=O)CC(N2CC=CC2)CN1CCc1ccccc1 (centres undefined)	.	.	8%[46.1 µM]	.	.	.	.
O=[N+]([O-])c1cccc(-c2ccc(/C=N/NC(=S)Nc3ccccc3)o2)c1	?	-6%	-4%	-6%	-29	-15%	+
CCC(O)CNC(=O)c1cnn(-c2ncc3c(n2)-c2ccccc2CCC3)c1C1CC1 (centres undefined)	.	.	.	38%	.	.	.
COc1ccc(S(=O)(=O)Nc2ccc3c(c2)CCC3)cc1	-4%	2%[46.1 µM]	?	14%	?	?	.
Cc1ccc2[nH]c(=S)cc(C)c2c1	22µM*	15%	1%	11%	-30	17%	+
Cc1ccc(/C=C/C(=O)OCC(=O)Nc2cccc(S(=O)(=O)N(C)C)c2)o1	3.2µM*	?	-4%	0%	-29	-1%	i
Cc1ccc[n+](Cc2ccc([N+](=O)[O-])cc2)c1	0%	.	.	2%	-8	9%	.
CC(=O)Nc1ccc(NC(=O)C(C)OC(=O)c2c(NC(C)=O)sc(C)c2C)cc1 (centres undefined)	?	.	.	-8%	-16	-22%	i
O=C1CC(NS(=O)(=O)c2ccc([N+](=O)[O-])cc2)CN1c1ccc2c(c1)OCCO2 (centres undefined)	1%	8%	?	-19%	-29	0%[8.37 µM]	.
Cc1cc(C)nc(N2CCCC(C(=O)NCCc3ccc(F)cc3)C2)n1 (centres undefined)	?	12%	3%	23%	-3	-7%	+
CCOc1ccc(S(=O)(=O)NCCC(=O)NCCOc2ccccc2)cc1	?	-21%[46.1 µM]	22%	-8%	-32	2%	i
O=C(Oc1c(CN2CCOCC2)cc(Cl)c2cccnc12)c1ccccc1F	2.5µM*	?	?	-16%	-85*	?	?
CCOC(=O)c1cnn(Cc2ccccc2)c1N	?	11%	-23%	.	44	5%	i
CCC1CN(Cc2cn[nH]c2-c2ccccc2)Cc2cc(OC)ccc2O1 (centres undefined)	.	.	.	5%	.	.	.
CN(C)c1cccc(C(=O)N/N=C/c2ccoc2)c1	.	10%	?	76%	20	10%	.
CC(C)Cn1c(=O)c2sccc2n2c(CCCC(=O)Nc3ccc(Cl)cc3)nnc12	.	.	21%[46.1 µM]	-3%	?	.	.
SMILES	SARS PLpro yeast-1	Marburg entry inh	LASV entry inh	FMDV antiviral	HCMV antiviral	HCV inh	SARS PLpro yeast-2
O=C(N/N=C/c1c(O)n(Cc2ccccc2)c(=O)[nH]c1=O)c1ccccc1O	10µM*	?	?	7%	-33	6%	i
CC(C)OC(=O)c1cc2ccccc2oc1=O	?	27%	?	0%	?	-1%	i
CN(C)c1ccc(-c2nc(NCc3cccnc3)c3ccccc3n2)cc1	.	.	.	36%	.	.	.
CCc1nnc(NC(=O)c2ccc(S(=O)(=O)N3CCCc4ccccc43)cc2)o1	20µM*	?	?	.	-64*	?	i
CCCOc1ccc(C(=O)c2ccccc2C(=O)OC2CCOC2=O)cc1OCCC (centres undefined)	-2%	2%	5%	13%	27	?	.
COc1cc(NC(=O)Cn2c(C)cc(C)c(C#N)c2=O)cc(OC)c1	.	.	19%[46.1 µM]	-10%	8	.	.
Cc1nc(C)n(CC(=O)N2CCOc3ccc(CN4CCN(C)C[C@@H]4c4ccccc4)cc3C2)n1	.	.	.	-15%	.	.	.
COc1cc2c(cc1NC(=O)COCC(=O)O)oc1ccccc12	-3%	2%[46.1 µM]	24%[46.1 µM]	-5%	?	2%	.
O=C(CCN1C(=O)[C@@H]2Cc3ccccc3CN2C1=O)N[C@@H](Cc1ccccc1)C(=O)O	6.3µM*	.	.	-25%	-4	4%	i
O=C(Nc1nnc(C2CC2)o1)c1ccc(S(=O)(=O)N2CCc3ccccc3C2)cc1	?	.	.	3%	5	11%	?
COc1ccc(S(=O)(=O)Nc2cccc3c2O[C@H](CN(C)Cc2ccc(Cl)c(Cl)c2)[C@@H](C)CN([C@H](C)CO)C3=O)cc1	?	.	.	22%	-3	-5%	?
O=C(COC(=O)CCC(=O)c1ccc(F)cc1)Nc1cccc(S(=O)(=O)N2CCOCC2)c1	1%	21%[46.1 µM]	14%[46.1 µM]	-7%	-37	13%	.
C/C(=N\NC(=O)c1ccccc1)c1c(C)[nH]n(-c2ccccc2)c1=O	6.3µM*	?	-15%[46.1 µM]	-3%	-97*	?	i
Cc1cc(C)cc(NC(=O)CSc2nc(-c3ccccc3)c3cc(F)ccc3n2)c1	.	2%[46.1 µM]	8%[46.1 µM]	?	-11	.	.
CCN1CCc2c(sc(NC(=O)Nc3ccc(Cl)c(Cl)c3)c2C(N)=O)C1	?	?	-11%	-11%	38	?	i
